Test [1] is described as follows: NCI Yeast Anticancer Drug Screen. Data for the rad50 strain (AID 155).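 Note: 0% = growth of vehicle-only cultures of the same strain.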 To be noted: S. cerevisiae rad50 strain growth inhibition; at 50.0 µM; hits give high values. Summed up:
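Relative growth inhibition (compound vs vehicle) was measured in yeast with a defined repair-gene alteration.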

Test [2] can be described thus: NCI Yeast Anticancer Drug Screen. Data for the mec2-1 strain (AID 157). To be noted: S. cerevisiae mec2-1 strain, at 50.0 µM, hits give high values. Summed up: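 Growth inhibition is read against vehicle-treated controls after compound exposure of the mec2-1 yeast strain, which is defective in DNA damage repair or cell cycle control.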
A short description of test [3]: NCI Yeast Anticancer Drug Screen. Data for the sgs1 mgt1 strain (AID 161).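 Note: 0% = growth of cultures given vehicle only.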 To be noted: S. cerevisiae sgs1 mgt1 strain, at 50.0 µM, hits give high values. Summed up:
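Growth of a repair-deficient yeast mutant was monitored after compound treatment and expressed as inhibition relative to vehicle-treated cultures.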

Test [4] can be described thus: NCI Yeast Anticancer Drug Screen. Data for the cln2 rad14 strain (AID 165).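 Note: 0% = growth equal to vehicle treated cultures.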 To be noted: S. cerevisiae cln2 rad14 strain, at 50.0 µM, hits give high values. Summed up: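 Growth inhibition, relative to vehicle-treated controls, is the read-out. The test organism is a yeast strain with defined genetic alterations, cln2 rad14.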
The nature of test [5]: NCI Yeast Anticancer Drug Screen. Data for the bub3 strain (AID 167). To be noted: S. cerevisiae bub3 mutant strain, at 50.0 µM, hits give high values. Summed up: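 Screening used yeast with an engineered genetic alteration affecting cell cycle control. Compound-exposed cultures were compared with vehicle cultures, and reduced growth was taken as inhibition.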
Test [6] in a line: NCI Yeast Anticancer Drug Screen. Data for the mlh1 rad18 strain (AID 175). To be noted: S. cerevisiae mlh1 rad18 strain growth inhibition; at 50.0 µM; hits give high values. Summed up:
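Cells of a genetically altered yeast strain, deficient in DNA damage repair, were treated with compound. Their growth was then compared with that of vehicle-treated cultures to give inhibition.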

About 79,000 compounds went through this panel and 15% of them were active in at least one assay; those are over-represented in the sample as a whole. Values without a mark were called inactive. Activity calls are given as the source filed them. Cut-off read from the data, not from the text of the source: active = growth inhibition above about 70%; inactive = the rest.

As for `CCN(CC)Cc1cc(C)c(O)c(N=Nc2ccc(-c3ccc(N)c(OC)c3)cc2OC)c1C`, the growth inhibition in test [1] was -21.4%; in test [2], 12.7%; in test [3] it was -8.05%; in test [4], -2.05%; in test [5], -6.1%; in test [6], -21.4%.

Turning to `COc1cc(/C=N/NC(N)=S)cc(OC)c1`, the growth inhibition was -4.1% in test [1]; -11.2% in test [2]; -15.1% in test [3]; -35.9% in test [4]; -17.6% in test [5]; -11.8% in test [6].

Take `CCC(C)NS(=O)(=O)c1ccc(Cl)cc1` (stereo unspecified): the growth inhibition in test [1] was 18.4%; in test [2] it was 9.55%; in test [3], 6.45%; in test [4], 8.6%; in test [5], 5.85%; in test [6] it was 3.7%.

Regarding `CCc1cccc(C(=O)O)c1N`, the growth inhibition in test [1] is 26.4%; in test [2], 5.75%; in test [3], 15.7%; in test [4] it was 3.65%; in test [5], -3.75%; in test [6], 0.9%.

Consider `O=c1[nH]nc(-c2ccccc2)n1-c1ccncc1`, for which the growth inhibition in test [1] was -4.65%; in test [2], 0.3%; in test [3], -6.45%; in test [4], -4.65%; in test [5], 12.7%; in test [6] it was 0.65%.

In the case of `Cc1cc(O)oc(=O)c1`, the growth inhibition is -7.7% in test [1]; -15.1% in test [2]; -7.2% in test [3]; -44.4% in test [4]; 1.85% in test [5]; -4.85% in test [6].

As for `COCC(=O)C(C(C)=O)C(c1ccc2c(c1)OCO2)C(C(C)=O)C(=O)COC` (stereo unspecified), the growth inhibition was -40.5% in test [1]; -8.25% in test [2]; -18.9% in test [3]; -39.5% in test [4]; -5.75% in test [5]; -2.6% in test [6].

For `Cc1onc2c1c(=O)n(C)c(=O)n2C`, the growth inhibition in test [1] is -6.25%; in test [2], -1.95%; in test [3] it was -3.55%; in test [4], -20.1%; in test [5], -7.45%; in test [6], -2.25%.

For the compound `CC1(C)NC(=O)N(CCCCCCN2C(=O)NC(C)(C)C2=O)C1=O`, the growth inhibition is 5.1% in test [1]; -9.45% in test [2]; 5.85% in test [3]; 6.1% in test [4]; -20.2% in test [5]; 8.6% in test [6].

As for `O=C(c1ccccc1)c1c[nH]c(=O)[nH]c1=O`, the growth inhibition in test [1] was -17.1%; in test [2], 10.2%; in test [3], -3%; in test [4], -3.2%; in test [5], 0.4%; in test [6], -26.9%.

Consider `COc1ccccc1NC(=O)CC(=O)N/N=C/c1ccc(N(CCC#N)S(=O)(=O)c2ccccc2)cc1`, for which the growth inhibition in test [1] is -48.4%; in test [2] it was 0.8%; in test [3], -20.6%; in test [4] it was 10.4%; in test [5] it was -15.8%; in test [6] it was -14.5%.

Consider `CC(C)=CCC1=C(OCC(=O)O)C(=O)c2ccccc2C1=O`, for which the growth inhibition in test [1] was 30.9%; in test [2] it was 1.45%; in test [3], 12.8%; in test [4], -2.7%; in test [5], 20.1%; in test [6] it was 23.1%.

With `C/C=C\COC(=O)C(C)OC(=O)OCC` (stereo unspecified), the growth inhibition in test [1] is 14.2%; in test [2] it was 11.8%; in test [3] it was 4.85%; in test [4], 5.75%; in test [5] it was -0.65%; in test [6], 0.5%.

Consider `CCOC(=O)CNC(=O)C(CCSCc1ccccc1)NC(=O)OCc1ccccc1` (stereo unspecified), for which the growth inhibition in test [1] was -2.75%; in test [2], 6.55%; in test [3] it was 0.3%; in test [4] it was 28.6%; in test [5] it was 4.45%; in test [6] it was 15.2%.

In the case of `Cc1c(O)cc(O)c(C=O)c1C`, the growth inhibition was 6.05% in test [1]; -4.2% in test [2]; 16.1% in test [3]; 4.5% in test [4]; -2.45% in test [5]; 3.1% in test [6].

Take `CC(=O)Nc1cccc(/C=C/C=C/c2cccc([N+](=O)[O-])c2)c1`: the growth inhibition is 89.3% (active) in test [1]; 91.2% (active) in test [2]; 93.5% (active) in test [3]; 81.1% (active) in test [4]; 91.3% (active) in test [5]; 91.2% (active) in test [6].

In the case of `CC(=O)Nc1ccccc1C(C)=O`, the growth inhibition was 5.45% in test [1]; -7.25% in test [2]; -10.2% in test [3]; 10% in test [4]; -8.05% in test [5]; 4.85% in test [6].

Turning to `C#CC[N+](CC)(CC)CC`, the growth inhibition in test [1] was 2.6%; in test [2], -11.9%; in test [3] it was -11.3%; in test [4], -84%; in test [5], -3.3%; in test [6] it was -13.2%.

`O=C(O)CCc1ccncc1`: the growth inhibition in test [1] is 2.25%; in test [2], 9%; in test [3] it was 12.8%; in test [4], -1.7%; in test [5], 7.1%; in test [6], -0.95%.

For the compound `C#CCC1CCCC/C1=N\Nc1ccc([N+](=O)[O-])cc1[N+](=O)[O-]` (stereo unspecified), the growth inhibition in test [1] is 2.25%; in test [2], 3.2%; in test [3], -4.4%; in test [4], -1.75%; in test [5], 4.4%; in test [6], 4.1%.

On to `CCCCS/C=C\SCCCC`, for which the growth inhibition in test [1] is 2.85%; in test [2] it was 7.55%; in test [3], -8.5%; in test [4] it was -26.4%; in test [5] it was 6.7%; in test [6], -1.65%.
